According to the supplement of paper PMC12645437, “Orthogonal IMiD-Degron Pairs Induce Selective Protein Degradation in Cells” (ACS Chemical Biology, 2025):
Over roughly 8,300 sequences, “log2 fold change of degron read counts, EGFP-low vs EGFP+ sorted cells (limma voom), compound-induced degradation” has its median near -1.1; the highest 2% begin near 3.2. Many of the other results were omitted from the sample, so the highest values are more common in it than they were.

Molecular target: T1, CRBN, Q96SW2
T1 chain: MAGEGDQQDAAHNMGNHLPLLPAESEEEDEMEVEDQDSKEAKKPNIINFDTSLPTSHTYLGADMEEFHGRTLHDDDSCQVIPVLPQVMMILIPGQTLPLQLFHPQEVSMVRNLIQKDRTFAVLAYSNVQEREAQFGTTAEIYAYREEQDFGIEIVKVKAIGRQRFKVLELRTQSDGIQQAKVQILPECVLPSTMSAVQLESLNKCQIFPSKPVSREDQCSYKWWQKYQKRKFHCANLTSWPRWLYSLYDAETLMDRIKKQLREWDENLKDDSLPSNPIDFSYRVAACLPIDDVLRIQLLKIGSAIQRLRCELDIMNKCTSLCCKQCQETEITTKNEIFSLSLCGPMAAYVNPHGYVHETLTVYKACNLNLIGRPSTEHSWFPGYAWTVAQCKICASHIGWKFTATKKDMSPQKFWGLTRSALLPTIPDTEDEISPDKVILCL
Assay: log2 fold change of degron read counts, EGFP-low vs EGFP+ sorted cells (limma voom), compound-induced degradation; higher = more compound-induced degradation of the degron-EGFP fusion; degrons are variants of IKZF1/3 zinc finger 2; compound dose not given here
Details: Jurkat, 18 h
Experimental: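 Pooled library of 8380 IKZF3 ZF2 degron mutants (positions 146-167 varied within the IKZF3 130-189 degron; only the varied core is printed, flanks not printed) fused to EGFP with IRES-mCherry, lentivirally expressed in Jurkat cells. mCherry+ cells were treated with one IMiD compound for 18 h (dose not stated) and FACS-sorted into EGFP-low and EGFP+ populations. Degron sequences were counted by NGS, and log2FC (EGFP-low vs EGFP+) was estimated by limma voom over 3 biological replicates.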

[1] = compound: compound 19 (5-tert-butyl-thalidomide)
[2] = compound: compound 22 (5-morpholino-thalidomide)
[3] = compound: compound 33 (diphenyl IMiD analogue)
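Further: pooled lentiviral library of zinc finger degron-EGFP fusions in mCherry-positive Jurkat cells, FACS-sorted after compound exposure, with degron abundance counted by next-generation sequencing.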

Sequence	log2 fold change of degron read counts [1]	log2 fold change of degron read counts [2]	log2 fold change of degron read counts [3]	log2 fold change of degron read counts (compound: thalidomide)
FRCDQCGAHFTQKGNLLRHIKL [46F_47R_49D_50Q_52G_53A_54H_55F_67L_, Q9UKT9]	-2.76	-2.89	-2.01	-2.48
FKCEICGAEFTQKGNLLRHIKL [46F_47K_49E_50I_52G_53A_54E_55F_67L_, Q9UKT9]	-0.284	-2.59	-3.54	-0.121
FCCNICGARFTQKGNLLRHIKL [46F_47C_49N_50I_52G_53A_54R_55F_67L_, Q9UKT9]	1.4	1.76	0.552	1.57
FDCDICGAPFTQKGNLLRHIKL [46F_47D_49D_50I_52G_53A_54P_55F_67L_, Q9UKT9]	0.272	-1.45	-1.51	-0.767
FTCDICGAPFTQKGNLLRHIKL [46F_47T_49D_50I_52G_53A_54P_55F_67L_, Q9UKT9]	2.1	2.86	1.41	1.93
FECDICGAPFTQKGNLLRHIKL [46F_47E_49D_50I_52G_53A_54P_55F_67L_, Q9UKT9]	1.27	-1.62	-0.0281	0.305
FNCDICGAPFTQKGNLLRHIKL [46F_47N_49D_50I_52G_53A_54P_55F_67L_, Q9UKT9]	2.68	1.25	-0.682	-0.153
FLCDICGAPFTQKGNLLRHIKL [46F_47L_49D_50I_52G_53A_54P_55F_67L_, Q9UKT9]	1.62	2.15	2.03	1.99
FICDICGAPFTQKGNLLRHIKL [46F_47I_49D_50I_52G_53A_54P_55F_67L_, Q9UKT9]	1.26	3.46	2.32	2.47
FSCDICGAPFTQKGNLLRHIKL [46F_47S_49D_50I_52G_53A_54P_55F_67L_, Q9UKT9]	2.36	1.62	0.275	0.668
FGCDICGAPFTQKGNLLRHIKL [46F_47G_49D_50I_52G_53A_54P_55F_67L_, Q9UKT9]	0.329	-0.821	-1.38	-1.4
FMCDICGAPFTQKGNLLRHIKL [46F_47M_49D_50I_52G_53A_54P_55F_67L_, Q9UKT9]	2.71	3.25	3.03	1.89
FKCDICGAPFTQKGNLLRHIKL [46F_47K_49D_50I_52G_53A_54P_55F_67L_, Q9UKT9]	1.21	0.288	-1.35	1.02
FACDICGAPFTQKGNLLRHIKL [46F_47A_49D_50I_52G_53A_54P_55F_67L_, Q9UKT9]	3.46	1.66	-0.501	0.383
FRCDICGAPFTQKGNLLRHIKL [46F_47R_49D_50I_52G_53A_54P_55F_67L_, Q9UKT9]	3.17	3.53	3.32	3.52
FSCDVCGAEFTQKGNLLRHIKL [46F_47S_49D_50V_52G_53A_54E_55F_67L_, Q9UKT9]	-0.733	-1.36	-1.13	-1.96
FNCNICGANFTQKGNLLRHIKL [46F_47N_49N_50I_52G_53A_54N_55F_67L_, Q9UKT9]	0.662	-0.0154	-0.393	-0.94
FGCDQCGARFTQKGNLLRHIKL [46F_47G_49D_50Q_52G_53A_54R_55F_67L_, Q9UKT9]	-1.28	-2.53	-2.52	-1.78
FKCEICGRWFTQKGNLLRHIKL [46F_47K_49E_50I_52G_53R_54W_55F_67L_, Q9UKT9]	-2.8	-3.25	-3.01	-2.58
FWCNQCGRHFTQKGNLLRHIKL [46F_47W_49N_50Q_52G_53R_54H_55F_67L_, Q9UKT9]	-1.56	-1.46	-1.56	-1.55
FACPQCGAVFTQKGNLLRHIKL [46F_47A_49P_50Q_52G_53A_54V_55F_67L_, Q9UKT9]	0.29	-1.36	-0.148	-1.43
FVCPICGHGFTQKGNLLRHIKL [46F_47V_49P_50I_52G_53H_54G_55F_67L_, Q9UKT9]	-2.33	-2.2	-1.88	-0.905
FLCEQCGAEFTQKGNLLRHIKL [46F_47L_49E_50Q_52G_53A_54E_55F_67L_, Q9UKT9]	-2.34	-3.65	-2.09	-1.63
FQCPQCGAYFTQKGNLLRHIKL [46F_47Q_49P_50Q_52G_53A_54Y_55F_67L_, Q9UKT9]	-1.88	-1.45	-0.995	1.25
LTCPICGFVCTQKGNLLRHIKL [46L_47T_49P_50I_52G_53F_54V_55C_67L_, Q9UKT9]	0.397	1.59	2.08	2.24
LCCPICGFVCTQKGNLLRHIKL [46L_47C_49P_50I_52G_53F_54V_55C_67L_, Q9UKT9]	1.01	1.57	2.59	2.1
LQCPICGFVCTQKGNLLRHIKL [46L_47Q_49P_50I_52G_53F_54V_55C_67L_, Q9UKT9]	0.325	2.16	1.88	3.76
LYCPICGFVCTQKGNLLRHIKL [46L_47Y_49P_50I_52G_53F_54V_55C_67L_, Q9UKT9]	3.29	3.49	2.29	1.2
LGCPICGFVCTQKGNLLRHIKL [46L_47G_49P_50I_52G_53F_54V_55C_67L_, Q9UKT9]	3.04	1.82	1.33	0.747
LMCPICGFVCTQKGNLLRHIKL [46L_47M_49P_50I_52G_53F_54V_55C_67L_, Q9UKT9]	-0.234	0.389	2.08	1.67
